Several values for one entry are separate records, joined by “and”; a condition that tells them apart may be missing. Equal entries are not always repeated. The whole screen tested about 410,000 compounds, of which about 18,000 (4.4%) were called active. Roughly 7% stayed inconclusive and do not appear here. No stated cut-off is given here; in the data, active means activity change below about -60%; inconclusive means no clear call, values can overlap the other calls; inactive means above about -39%. Many of the other results were omitted from the sample, so actives are more common in it than they were. Where a structure was tested more than once in an assay, its records may differ in their call.
Test: qHTS Assay for inhibitors of the human cytomegalovirus (HCMV)
Details: HFF cells, HCMV-luciferase reporter, 72 h; at 57.5 µM; stronger effect = lower value
Text: NCGC Assay Overview: Infection with human cytomegalovirus (HCMV) continues to pose significant threats for pregnant women and immunocompromised hosts. HCMV causes serious morbidity and mortality in transplant recipients, and congenital HCMV is the leading infectious cause of mental retardation and deafness in children. In the 1990s, the annual costs associated with the disease burden of congenital CMV were estimated at around $2 billion. A HCMV vaccine is not available yet and HCMV therapies result in intolerable side effects and emergence of drug resistant viruses. […] Towards this goal we have developed and characterized a luciferase HCMV reporter that was initially used in 96 well plates and then optimized to 1536-well plates for utilization in screening of the MLSMR collection, the NGCG diversity collection and the NCGC Pharmaceutical Collection of approved and investigational drugs.
NCGC Assay Protocol Summary:
This is a cell-based assay for HCMV inhibition in HFFs cells. The screening used 2 compound doses and the HCMV-luciferase at MOI of 1 PFU/cell. Cells were treated and infected with HCMV. At 72 h post infection cell lysates were collected and luciferase activity was determined using the Glomax-Multi + Detection System (Promega, Madison, WI). Data were normalized to the controls for basal activity (buffer only) and known HCMV inhibitors Salinmoycin.
1536-well assay protocol for the assay:
(1) Add 3 ul CMV/HFF cell culture. 1000 cells/well in DMEM nirmal media.
(2) Incubate 16 hr at 37C.
(3) Add 23 nl control compound, 10uM of Salinomycin.
(4) Add 23 nl compounds in DMSO solution.
(5) Add 3 ul CMV suspension. Final 1 puf/ul, Virus stock 2000pfu/ul
(6) Incubate 72 hrs at 37C.
(7) Add 4 ul OneGlo Luc Reagent.
(8) Incubate 5 min at room temperature.
On the % scale 0 is the no-effect control and ±100 the full control effect.

SMILES | activity change, negative = inhibition
c1ccc(-c2nc(NCc3ccco3)c3ccccc3n2)cc1 | -68% (active)
O=C(NC1CC(=O)N(c2ccc(F)cc2)C1)c1ccc(S(=O)(=O)N2CCCC2)cc1 (stereo unspecified) | -23.1% (inactive)
CCOc1ccc(NC(=O)c2cc(C)nc3ccccc23)cc1 | -60.4% (active)
CCC(=O)N1CCc2cc(S(=O)(=O)NC(C(=O)NCCc3ccc(C)cc3)C(C)C)ccc21 (stereo unspecified) | 12.8% (inactive)
CC(=O)c1ccc(NC(=O)CSc2c(C(C)C)cnc3c2c(=O)n(C)c(=O)n3C)cc1 | -7.7% (inactive)
COc1ccccc1NC(=O)C1CCCN1S(=O)(=O)c1ccc(Cl)cc1 (stereo unspecified) | 0.0905% (inactive)
Cc1ccc(N(C)C(=O)C2CCN(S(=O)(=O)c3ccc4c(c3)CCCN4C(=O)C3CCC3)CC2)cc1 | 8.58% (inactive)
CC[C@]12c3[nH]c4cc(CCC(=O)N(C)C)ccc4c3CCN1C(=O)[C@@H](CC(=O)NCCCN(C)C)C[C@@H]2C(=O)N1CCN(C(=O)c2ccco2)CC1 | -18.4% (inactive)
Cc1nc2ccccn2c(=O)c1NC(=O)c1c(F)cccc1F | -14.4% (inactive)
Cc1nn(C)cc1/C=C1\CCC/C(=C\c2cn(C)nc2C)C1=O | -22.6% (inactive)
Cc1nn(-c2ccccc2)c(C)c1NC(=O)COc1ccc(Cl)cc1Cl | -98.7% (active)
CC(C)NC(=O)c1nn(-c2ccccc2F)nc1CO | -26.3% (inactive)
COc1ccccc1CNC(=O)CCCCn1c(=O)c2ccccc2n(CC(=O)Nc2cc(Cl)ccc2C)c1=O | -9.62% (inactive)
CC1(C)CC(=O)C=C(c2ccc(Cl)c(C(F)(F)F)c2)C1 | -4.75% (inactive)
CC(=O)N1CCCc2cc(S(=O)(=O)Nc3ccc(Cl)cc3F)ccc21 | -24.4% (inactive)
CCc1nc(C)cn1S(=O)(=O)c1cc(OC)c(C)cc1C | -33.9% (inactive)
CCOc1ccc(S(=O)(=O)NCCC(=O)N2CCCCCCC2)cc1 | -33.2% (inactive)
CSc1ccccc1NC(=O)CN(C)CC(=O)Nc1cccc(Br)c1 | -99.6% (active)
O=C(CCSCc1cccc(F)c1)NCc1ccccc1 | -2.8% (inactive)
O=C(NN1C(=O)C2C3C=CC(O3)C2C1=O)c1ccncc1 (stereo unspecified) | -8.47% (inactive)
Cc1ncoc1C(=O)N1CCCC(C(=O)c2ccc3c4c(cccc24)CC3)C1 (stereo unspecified) | -68.2% (active)
COc1ccc(C2NC(=S)NC3=C2CCc2ccccc23)cc1OC (stereo unspecified) | -13.4% (inactive)

SMILES | activity change, negative = inhibition
CCC(Sc1nnc(-c2ccc(OC)cc2)c(-c2ccc(OC)cc2)n1)C(=O)NC1CCCCC1 (stereo unspecified) | 5.23% (inactive)
CCc1nc2cccnc2n1-c1ccc(CC(=O)Nc2c(C)cccc2C)cc1 | 0% (inactive)
COCCNC(=S)N(CCc1c(C)[nH]c2ccc(C)cc12)Cc1cccnc1 | 5.87% (inactive)
O=C(C1CCC1)N1CCc2cc(S(=O)(=O)NCc3cccnc3)ccc21 | -32% (inactive)
C=CCOC(=O)C1=C(C)NC(C)=C(C(=O)OCC=C)C1c1cccs1 | -12.1% (inactive)
O=C(c1ccc(Cl)cc1)c1ccc(OCC(O)CN2CCCCC2)cc1 (stereo unspecified) | -63.1% (active)
Cc1cccc(NC(=O)c2ccc(F)c(S(=O)(=O)N(C)C3CCCCC3)c2)c1 | -81.6% (active)
O=C(c1c(F)cccc1F)N1CCN(c2ncc(Br)cn2)CC1 | 2.5% (inactive)
COc1ccc2c(c1)[C@]13CCCCC1C(C2)N(C)CC3 (stereo partly specified) | -2.65% (inactive)
CC(C)CC(=O)NCC(c1ccc2c(c1)OCO2)N1CCN(c2ccc(F)cc2)CC1 (stereo unspecified) | 1.29% (inactive)
COc1ccc(C)cc1N(CC(=O)N1CCC(C)CC1)S(=O)(=O)c1ccc(C)cc1 | -13.7% (inactive)
CC(NC(=O)c1cccc(S(=O)(=O)N2CCc3ccccc3C2)c1)c1ccco1 (stereo unspecified) | -21.6% (inactive)
CC(CC(=O)Nc1ccccc1)n1ccnc1 (stereo unspecified) | 39% (inactive)
COc1cc(C(=O)NCCc2csc3nc(-c4ccccc4C)nn23)cc(OC)c1OC | 7.41% (inactive)
CCC(c1nc2ccccc2[nH]1)n1c(=O)c(-c2cccs2)nc2ccccc21 (stereo unspecified) | -2.85% (inactive)
O=S(=O)(c1ccc2nc(N3CCN(c4cccc(Cl)c4)CC3)ccc2c1)N1CCCCC1 | 6.51% (inactive)
CCCNC(=O)C1(C)CCN(Cc2ccc(Cl)c(Cl)c2)C1 (stereo unspecified) | -29% (inactive)
Cc1ccc(OCC(=O)Nc2cccc3c2CCCC3)cc1C | -12.3% (inactive)
O=C(CSc1ccc(-c2ccco2)nn1)NCc1ccc2c(c1)OCO2 | -3.61% (inactive)
Cc1ccc2nc3c(cc(C(=O)NC4CCCCC4)c(=N)n3C(C)C)c(=O)n2c1 | -12.2% (inactive)
COc1ccc(C(=O)Nc2ccccc2C(=O)N/N=C/c2ccc(O)c(OC)c2)cc1 | -71.4% (active)
CCn1c(=O)cc(OCC(=O)Nc2cc(Cl)c(OC)cc2OC)c2ccccc21 | 0.565% (inactive)

SMILES | activity change, negative = inhibition
Cc1ccc(C)c(N2CCN(S(=O)(=O)c3ccc4c(c3)C(C(C)C)C(=O)N4)CC2)c1 (stereo unspecified) | -24.7% (inactive)
CCC(=O)Nc1ccc(C)cc1-c1nc2ccccc2n(Cc2ccccc2)c1=O | 13.6% (inactive)
O=c1c2ccccc2nc(/C=C/c2ccco2)n1-c1ccccc1O | -24% (inactive)
COc1cc(CN(CC2CCCO2)C(=O)c2ccccc2F)cc(OC)c1OC (stereo unspecified) | -11.3% (inactive)
COc1ccc(C)cc1-n1nnnc1SCC(=O)c1cc(C)n(Cc2ccco2)c1C | 39.6% (inactive)
CCOC(=O)c1c(C)[nH]c(C)c1S(=O)(=O)NCC(=O)NCc1cccc(C)c1 | -20.2% (inactive)
Cc1ccc(S(=O)(=O)Nc2ccc(F)c(S(=O)(=O)N3CCOCC3)c2)cc1 | 11.9% (inactive)
CCOc1cc(CNC(=O)c2sc3ncnc(N(C)C4CCCCC4)c3c2C)ccc1OC | -22.8% (inactive)
C/C(=N\NS(=O)(=O)c1ccc(Cl)cc1)c1ccc(NC(=O)c2ccco2)cc1 | -65.3% (active)
CSc1cccc(NC(=O)CN2C(=O)CCc3cc(S(=O)(=O)N4CCCCC4)ccc32)c1 | 23.2% (inactive)
COC(=O)c1ccc2c(c1)N(CC(=O)Nc1ccc(C)c(C)c1)C(=O)c1ccccc1S2 | 6.12% (inactive)
O=C(c1ccco1)N1CCN(C(=O)C2CCCN(S(=O)(=O)c3cccc4nsnc34)C2)CC1 (stereo unspecified) | -12.2% (inactive)
C[C@@H]1CC[C@@]2(OC1)O[C@H]1C[C@H]3[C@@H]4CC=C5C[C@@H](O)[C@H](O)C[C@]5(C)C4CC[C@]3(C)[C@H]1[C@@H]2C (stereo partly specified) | -70.9% (active)
CCC(CC)c1nnc(NC(=O)C2=COCCO2)s1 | -1.99% (inactive)
CCCc1cc(=O)oc2c(C)c(O)c(CN3CCCCC3)cc12 | -20.3% (inactive)
[O-][n+]1onc2c1CCc1[nH]c(-c3ccccc3)nc1-2 | -99.3% (active)
COc1cccc(CNS(=O)(=O)c2ccc3c(c2)CC(C)N3C(=O)C2CCC2)c1 (stereo unspecified) | -33.4% (inactive) and -60.7% (active)
Cc1ccc2cccc(NC(=O)c3cccc4ccccc34)c2n1 | -10.4% (inactive)
O=c1cc(CSc2ncn[nH]2)[nH]c2ccc(F)cc12 | 10.7% (inactive)
CCOC(=O)C1CCC(CN(Cc2ccc(OC)cc2)S(=O)(=O)c2ccc(F)c(C(=O)Nc3cc(C)ccc3C)c2)CC1 (stereo unspecified) | -8.08% (inactive)
CCC1CCCCN1CCCNC(=O)c1cc2c(Cl)nc3ccccc3c2s1 (stereo unspecified) | -99.5% (active)
O=C(Nc1ccc2nc(SCC(=O)N3CCCc4ccccc43)sc2c1)c1ccc(Cl)cc1 | 95.5% (inactive)

SMILES | activity change, negative = inhibition
CC(=O)Nc1ccc(NC(=O)CCN2C(=O)C3CC=CCC3C2=O)cc1 (stereo unspecified) | 19.5% (inactive)
CC1CCN(S(=O)(=O)c2ccc3c(ccn3CCC(=O)NCc3ccc(N(C)C)cc3)c2)CC1 | 5.8% (inactive)
Cc1cccc(N2CCN(C(=O)c3cc4c(=O)[nH]c5ccccc5c4n3C)CC2)c1C | -65.2% (active)
Cc1ccc(S(=O)(=O)N2C[C@H]3n4c(=O)ccc(=O)n4C[C@H](OC(=O)NC4CCCC4)[C@@]3(O)C2)cc1 | -24.9% (inactive)
O=C1c2ccccc2C(Nc2ccc3c(c2)OCCO3)N1Cc1ccco1 (stereo unspecified) | -60.9% (active)
Cc1[nH]c2ccccc2c1C(=O)C(=O)NCc1nnnn1-c1cccc(F)c1 | -19% (inactive)
CC(=O)c1ccc(N2CCN(c3nc4c(S(=O)(=O)c5ccccc5)nnn4c4ccc(Cl)cc34)CC2)cc1 | 8.15% (inactive)
COc1ccc(Cn2c(=O)oc3ccccc32)cc1 | 6.27% (inactive)
COc1ccc(NC(=O)CSc2nc3ccccc3n2CC(=O)N2CCCCC2C)cc1 (stereo unspecified) | -20.6% (inactive)
COc1ccc(Nc2cc(C)nc(-n3nc(C)cc3C)n2)cc1 | -84.3% (active)
COC(=O)CC1=NN(c2nc(C)cc(C)n2)C(=O)C1 | -72.6% (active)
CN(C(=O)CN1C(=O)S/C(=C\c2ccccc2F)C1=O)C1CCS(=O)(=O)C1 (stereo unspecified) | -18.9% (inactive)
Cc1ccc(S(=O)(=O)c2cn(Cc3ccccc3)c3cc(N4CCCC4)c(F)cc3c2=O)c(C)c1 | 10.5% (inactive)
CN(Cc1cccs1)C(=O)Cc1c[nH]c2ccccc12 | 26% (inactive)
COc1ccc(OCc2ccc(-c3nc(C#N)c(N4CCN(c5ccccc5)CC4)o3)o2)cc1 | 2.46% (inactive)
O=C(NCc1ccccc1Cl)c1cccn1-c1nnc(N2CCCCC2)s1 | 0% (inactive)
CCCOc1ccc(NC(=O)CC2C(=O)N(c3ccccc3)C(=O)N2Cc2ccco2)cc1 (stereo unspecified) | 38.3% (inactive)
CCC/C(=N\O)c1c[nH]c2ccccc12 | 26.6% (inactive)
O=C(CC1C(=O)N(c2ccccc2)C(=O)N1CCc1cccs1)Nc1ccc(F)cc1 (stereo unspecified) | -11.5% (inactive)
Cc1ccc(NC(=O)C2CCC(C(C)(C)C)CC2)cc1S(=O)(=O)N1CCOCC1 (stereo unspecified) | -25.3% (inactive)

From PubChem BioAssay AID1259415 (National Center for Advancing Translational Sciences (NCATS), 2018)
